In PubChem BioAssay:
Calls of active or inactive are those of the source.

What was measured:
[1] = optical density shifts of acrAB sulA E. coli – strain DRC41, OD650, 48 h, E. coli filamentation inducer project, primary screen (AID 1152); conditions: higher = more signal, called active from +8 up or from −8 down;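 also: E. coli MC1000 strain DRC41 lacking acrAB efflux pump and sulA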
[2] = probe aLefty1 binding on compound microarray – biochemical, small-molecule microarray, 635/667 nm fluorescence, primary screen (AID 1153); conditions: higher = more signal;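 also: score merges spot fluorescence with signal-to-noise ratio from the scanned slide images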
[3] = plasmodial surface anion channel blockers, osmotic lysis – cell-based, P. falciparum Indochina, OD700, 1 h, primary screen (AID 1154); conditions: P. falciparum Indochina infected RBC osmotic lysis, higher = more signal, called active from +8 up or from −8 down
[4] = plasmodial surface anion channel blockers, osmotic lysis – cell-based, P. falciparum Indochina, OD700, 2 h, primary screen (AID 1155);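 also: lysis reports solute entry through the parasite surface anion channel PSAC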; conditions: P. falciparum Indochina infected erythrocytes, higher = more signal, called active from +8 up or from −8 down
[5] = changes in parasitized red cell lysis, either direction – P. falciparum Indochina, OD700, 3 h, PSAC antagonist project, primary screen (AID 1156); conditions: P. falciparum-infected erythrocytes, osmotic lysis, higher = more signal, called active from +8 up or from −8 down
[6] = plasmodial surface anion channel blockers, osmotic lysis – cell-based, P. falciparum Indochina, OD700, 18 h, primary screen (AID 1157); conditions: P. falciparum Indochina infected erythrocytes, osmotic lysis OD700, 18 h; higher = more signal, called active from +8 up or from −8 down
[7] = S6 kinase pathway phospho-S6 level changes – cell-based, A549, cytoblot, luminescence, serum-stimulated, primary screen (AID 1158); conditions: 5 h, higher = more signal;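 also: serum-stimulated A549 lung adenocarcinoma cells; signal is phosphorylated S6 detected by cytoblot immunostaining with HRP secondary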
[8] = molecular target: NADPH oxidase 2 (Homo sapiens) (UniProt P04839); assay: compounds shifting NOX2 Amplex Red fluorescence – cell-based, HEK293-NOX2, PMA-stimulated, NOX inhibitor project, primary screen (AID 1159); conditions: 45 min, higher = more signal, called active from +8 up or from −8 down; also: test concentration not given here
Chain of NADPH oxidase 2 (Homo sapiens) (P04839 whole entry, looked up): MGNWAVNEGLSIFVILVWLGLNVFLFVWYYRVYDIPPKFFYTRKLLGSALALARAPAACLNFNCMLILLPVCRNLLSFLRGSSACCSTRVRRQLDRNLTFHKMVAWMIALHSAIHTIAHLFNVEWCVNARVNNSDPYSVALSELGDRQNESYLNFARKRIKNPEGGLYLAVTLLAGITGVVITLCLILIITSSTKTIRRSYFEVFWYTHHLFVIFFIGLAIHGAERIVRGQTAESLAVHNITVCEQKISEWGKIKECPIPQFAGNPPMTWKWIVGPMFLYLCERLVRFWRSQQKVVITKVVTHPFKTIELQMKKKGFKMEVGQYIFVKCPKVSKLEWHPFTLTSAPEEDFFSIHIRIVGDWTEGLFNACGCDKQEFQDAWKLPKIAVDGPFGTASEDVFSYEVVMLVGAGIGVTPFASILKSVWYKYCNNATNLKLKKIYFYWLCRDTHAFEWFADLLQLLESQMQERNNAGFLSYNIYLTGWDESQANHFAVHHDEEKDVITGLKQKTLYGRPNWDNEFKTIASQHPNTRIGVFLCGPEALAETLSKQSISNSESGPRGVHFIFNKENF

[9] = molecular target: NADPH oxidase 4 (Homo sapiens) (UniProt Q9NPH5); assay: compounds shifting NOX4 Amplex Red fluorescence – cell-based, HEK293-NOX4, tetracycline-induced, NOX inhibitor project, primary screen (AID 1160); conditions: HEK293-NOX4, Amplex Red H2O2 fluorescence, 45 min; higher = more signal, called active from +8 up or from −8 down
Chain of NADPH oxidase 4 (Homo sapiens) (Q9NPH5 whole entry, looked up): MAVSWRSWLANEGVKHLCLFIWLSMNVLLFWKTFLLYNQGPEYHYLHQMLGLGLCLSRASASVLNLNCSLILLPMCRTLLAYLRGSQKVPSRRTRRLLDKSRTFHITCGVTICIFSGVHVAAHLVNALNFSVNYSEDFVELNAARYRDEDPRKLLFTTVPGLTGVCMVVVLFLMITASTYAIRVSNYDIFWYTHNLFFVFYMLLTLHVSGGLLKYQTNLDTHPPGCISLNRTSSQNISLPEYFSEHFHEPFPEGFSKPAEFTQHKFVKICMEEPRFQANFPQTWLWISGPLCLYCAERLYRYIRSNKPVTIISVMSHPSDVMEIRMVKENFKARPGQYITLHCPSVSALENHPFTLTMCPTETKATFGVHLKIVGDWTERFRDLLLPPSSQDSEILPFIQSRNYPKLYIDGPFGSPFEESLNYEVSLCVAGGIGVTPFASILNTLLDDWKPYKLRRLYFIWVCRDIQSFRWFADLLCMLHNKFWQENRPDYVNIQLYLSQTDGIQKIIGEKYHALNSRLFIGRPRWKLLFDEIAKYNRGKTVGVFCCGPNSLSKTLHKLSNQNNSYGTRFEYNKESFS

[10] = molecular target: NADPH oxidase 5 (Homo sapiens) (UniProt Q96PH1); assay: compounds shifting NOX5 Amplex Red fluorescence – cell-based, HEK293-NOX5, NOX inhibitor project, primary screen (AID 1161); conditions: HEK293-NOX5, ionomycin, 45 min, higher = more signal
Chain of NADPH oxidase 5 (Homo sapiens) (Q96PH1 whole entry, looked up): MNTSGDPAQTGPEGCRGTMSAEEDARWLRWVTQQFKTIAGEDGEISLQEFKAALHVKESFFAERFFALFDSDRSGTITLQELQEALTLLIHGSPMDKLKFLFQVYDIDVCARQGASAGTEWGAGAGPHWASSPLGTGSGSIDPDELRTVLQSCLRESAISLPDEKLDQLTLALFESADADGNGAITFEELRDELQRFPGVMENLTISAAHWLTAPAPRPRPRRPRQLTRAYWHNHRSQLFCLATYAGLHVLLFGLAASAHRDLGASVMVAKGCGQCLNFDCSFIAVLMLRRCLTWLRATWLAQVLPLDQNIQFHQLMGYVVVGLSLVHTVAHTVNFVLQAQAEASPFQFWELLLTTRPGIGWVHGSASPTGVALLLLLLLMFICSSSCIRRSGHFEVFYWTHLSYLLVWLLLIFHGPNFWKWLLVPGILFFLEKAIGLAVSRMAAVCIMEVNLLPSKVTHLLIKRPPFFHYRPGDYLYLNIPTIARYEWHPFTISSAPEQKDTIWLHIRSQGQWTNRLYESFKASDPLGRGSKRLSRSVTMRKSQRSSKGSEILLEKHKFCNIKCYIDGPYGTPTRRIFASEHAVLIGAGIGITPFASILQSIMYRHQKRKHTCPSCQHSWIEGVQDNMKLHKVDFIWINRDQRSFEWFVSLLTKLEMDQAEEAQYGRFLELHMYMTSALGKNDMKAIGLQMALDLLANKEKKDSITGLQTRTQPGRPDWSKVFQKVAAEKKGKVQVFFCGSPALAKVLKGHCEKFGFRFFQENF

| Structure (SMILES) | z-score [1] | composite z-score [2] | z-score [3] | z-score [4] | z-score [5] | z-score [6] | z-score [7] | z-score [8] | z-score [9] | z-score [10] |
| --- | --- | --- | --- | --- | --- | --- | --- | --- | --- | --- |
| COC(=O)[C@@]1(Cc2ccc(OC)cc2)[C@H]2c3cc(C(=O)N4CCCC4)n(Cc4ccsc4Br)c3C[C@H]2CN1C(=O)c1ccccc1 | -0.68 (inactive) | 0.0429 | 0.538 (inactive) | -0.155 (inactive) | 0.0114 (inactive) | 0.469 (inactive) | 0.0613 | 0.289 (inactive) | -0.137 (inactive) | -1.24 |
| C=C(/C(=C/C[C@@H](OC(C)=O)c1ccc(OCCO)cc1)c1cnc2ccccc2c1)C(C)C | 1.14 (inactive) | -0.342 | 15.4 (active) | 2.26 (inactive) | 1.79 (inactive) | 0.97 (inactive) | 0.853 | -2.99 (inactive) | -0.926 (inactive) | -2.24 |
| CCCCCCC#C[Si](O[C@H](c1ccccc1)c1cn([C@H](CO)Cc2ccccc2)nn1)(C(C)C)C(C)C | 2.03 (inactive) | -0.217 | 0.704 (inactive) | 0.268 (inactive) | -0.55 (inactive) | 0.602 (inactive) | 0.447 | -1.25 (inactive) | -0.227 (inactive) | -2.2 |
| O=C1[C@H]2C=C(Br)[C@H](C[C@@H]2c2ccccc2)[C@@]12CO2 | -1.47 (inactive) | 0.0041 | 1.22 (inactive) | 0.497 (inactive) | 0.637 (inactive) | 0.279 (inactive) | -0.327 | 0.242 (inactive) | 0.141 (inactive) | -0.855 |
| COCCOC(=O)N1C(=O)[C@@]2(c3cc(C#Cc4ccc(OC)cc4)ccc31)[C@H](c1ccccc1OCCO)N1[C@H](c3ccccc3)[C@H](c3ccccc3)OC(=O)[C@H]1[C@@H]2C(=O)N1CCN(c2ncccn2)CC1 | 0.148 (inactive) | 0.118 | 3.79 (inactive) | 3.04 (inactive) | 1.3 (inactive) | 1.76 (inactive) | -0.133 | 0.978 (inactive) | -0.00787 (inactive) | 0.882 |
| C#CCN(CC1=CCCCC1)[C@H](c1ccccc1Br)[C@@H](O)Cc1ccccc1 | 1.5 (inactive) | -0.0547 | 3.02 (inactive) | 0.849 (inactive) | 0.372 (inactive) | 0.109 (inactive) | 0.114 | -0.456 (inactive) | 0.191 (inactive) | -1.45 |
| COCCOC(=O)N1C(=O)[C@@]2(c3cc(C#CCCO)ccc31)[C@H](C(=O)N1CCc3cc(OC)c(OC)cc3C1)[C@H]1C(=O)O[C@H](c3ccccc3)[C@H](c3ccccc3)N1[C@@H]2c1ccc(O)cc1 | 0.38 (inactive) | 0.88 | 1.49 (inactive) | 0.349 (inactive) | 0.262 (inactive) | 0.222 (inactive) | 0.113 | 1.26 (inactive) | 0.706 (inactive) | 1.29 |
| [N-]=[N+]=NCc1ccccc1[C@@H]1OC(c2ccc(OCCCO)cc2)=N[C@]1(Cc1ccccc1N=[N+]=[N-])C(=O)N1CCOCC1 | -0.66 (inactive) | 0.628 | 16.9 (active) | 3.7 (inactive) | 1.17 (inactive) | 1.01 (inactive) | 0.37 | -1.31 (inactive) | 1.23 (inactive) | 1.4 |
| COCCCNC(=O)[C@@]1(Cc2ccccc2)N=C(c2ccc(OCCCO)cc2)O[C@H]1c1ccccc1 | -0.146 (inactive) | 0.39 | 19.7 (active) | 3.35 (inactive) | -0.321 (inactive) | 0.32 (inactive) | -0.628 | -0.981 (inactive) | 1.11 (inactive) | 1.86 |
| OC([C@@H]1CC(c2ccccc2)=NO1)[C@H]1CC(c2ccccc2)=NO1 (stereo not given in full) | 2.12 (inactive) | 0.139 | 24.6 (active) | 9.43 (active) | 0.291 (inactive) | 1.07 (inactive) | 0.383 | -0.51 (inactive) | -0.0169 (inactive) | 0.357 |
| O=C1O[C@H](c2ccccc2)[C@H](c2ccccc2)N2[C@H]1[C@@H](C(=O)Nc1nc3ccccc3s1)[C@]1(C(=O)Nc3ccc(C#CCCO)cc31)[C@H]2c1ccc(OCCO)cc1 | -0.448 (inactive) | 1.34 | 3.09 (inactive) | 2.02 (inactive) | 0.97 (inactive) | 2 (inactive) | -0.472 | 1.18 (inactive) | 0.111 (inactive) | 0.278 |
| COC(=O)[C@@]1(Cc2ccc(F)cc2)[C@H]2c3cc(C(=O)N4CCCC4)n(Cc4ccc(C)o4)c3C[C@H]2CN1C(=O)c1ccccc1 | -1.63 (inactive) | -0.0464 | 4.25 (inactive) | 0.713 (inactive) | 1.57 (inactive) | 0.886 (inactive) | -0.118 | -0.0294 (inactive) | -0.466 (inactive) | -3.03 |
| CCCCCC1=C2CNC(CCC)(C(=O)OC)C=C2C(C)C1=O (stereo not given) | -1.11 (inactive) | 0.358 | 2.2 (inactive) | 0.0123 (inactive) | 0.807 (inactive) | 0.493 (inactive) | -0.39 | 0.0917 (inactive) | -1.52 (inactive) | -3.63 |
| COc1ccc(CCN2C(=O)[C@@]3(c4ccc([N+](=O)[O-])cc4)CC(=O)N(C4CCCCC4)[C@@H]3c3ccc(CO)cc32)cc1 | -0.183 (inactive) | 0.131 | -0.715 (inactive) | -0.0259 (inactive) | -0.979 (inactive) | -0.138 (inactive) | -0.423 | -1.47 (inactive) | -0.763 (inactive) | -0.0167 |
| CCCN1C(=O)[C@]2(CCS(=O)(=O)c3ccccc3)N=C(c3ccc(OCCCO)cc3)O[C@@H]2c2ccccc21 | 1.51 (inactive) | 0.497 | 29.3 (active) | 21.2 (active) | 1.31 (inactive) | 0.471 (inactive) | 1.42 | -1.5 (inactive) | -0.284 (inactive) | -1.17 |
| CCCCN1CC=CC23O[C@@H]4/C=C\CCC(C)OC(=O)C4[C@H]2C(=O)N(CCCCCO)[C@@H]3C1=O (stereo not given in full) | 0.119 (inactive) | -0.147 | 1.03 (inactive) | -0.0101 (inactive) | -0.0712 (inactive) | 0.406 (inactive) | 0.002 | 0.395 (inactive) | -0.022 (inactive) | 1.21 |
| C=CCC(OC(C)=O)[C@@H]1[C@@H](N(Cc2ccc(-c3cccc(C(F)(F)F)c3)o2)C(=O)c2ccc(-c3ccccc3)cc2)c2cc(OCCCO)ccc2N1C(=O)c1ccc(-c2ccccc2)cc1 (stereo not given in full) | -0.894 (inactive) | -0.169 | 0.566 (inactive) | 0.434 (inactive) | 0.0785 (inactive) | 0.508 (inactive) | 0.0635 | -1.27 (inactive) | -1.05 (inactive) | 0.713 |
| CCOC(=O)C[C@H]1[C@H](OC(=O)Cc2ccc3c(c2)OCO3)[C@@H](NC(=O)c2ccc(-c3ccccc3)cc2)c2cc(OCCCO)ccc2N1C(=O)Cc1ccc(OC)cc1 | 2.84 (inactive) | 0.123 | 25.4 (active) | 11.2 (active) | -0.67 (inactive) | 0.464 (inactive) | 1.74 | -1.35 (inactive) | 1.26 (inactive) | 2.24 |
| CCOC(=O)C[C@H]1[C@H](OC(=O)c2cc3ccccc3oc2=O)[C@@H](NC(=O)Cc2ccc(OC)cc2)c2cc(OCCCO)ccc2N1C(=O)c1ccccc1 | 0.386 (inactive) | 0.0942 | 0.743 (inactive) | -1.44 (inactive) | 0.776 (inactive) | -2.76 (inactive) | 1.03 | -0.569 (inactive) | -0.523 (inactive) | -0.286 |
| COC(=O)[C@@]1(Cc2ccccc2)[C@H]2c3cc(C(=O)N4CCCC4)n(Cc4nc5ccccc5[nH]4)c3C[C@H]2CN1C(=O)c1ccccc1 | -1.31 (inactive) | 1.06 | 3.2 (inactive) | 0.541 (inactive) | 2.65 (inactive) | 0.959 (inactive) | -0.25 | 0.311 (inactive) | -0.142 (inactive) | -3 |
| CCN(CC)c1ccc(N2CC=CC34O[C@@H]5/C=C\CCC(C)OC(=O)C5[C@H]3C(=O)N(C(CO)C(C)C)[C@@H]4C2=O)cc1 (stereo not given in full) | 0.295 (inactive) | 0.2 | 1.82 (inactive) | 0.585 (inactive) | 0.975 (inactive) | 0.674 (inactive) | -0.232 | 0.398 (inactive) | -0.502 (inactive) | 0.855 |
| Cc1ccc(S[C@]2(C(=O)NCCN3CCOCC3)CC(=O)N(Cc3ccccc3)[C@@H]2c2ccc(CO)cc2I)cc1 | 0.434 (inactive) | 0.0752 | 8.54 (active) | 0.37 (inactive) | 1.13 (inactive) | -1.19 (inactive) | 2.42 | 1.99 (inactive) | -2.89 (inactive) | 0.422 |
| CC(=O)n1cc(C(O)C2C=CC3C(=O)N(C)C(=O)C3N2Nc2ccccc2)c2ccccc21 (stereo not given) | -1.39 (inactive) | 0.384 | 1.11 (inactive) | 0.475 (inactive) | -0.372 (inactive) | 0.876 (inactive) | -0.994 | -1.57 (inactive) | -3.46 (inactive) | -2.78 |
| CCCCC(O)C1C=CC2C(=O)N(c3ccccc3)C(=O)C2N1Nc1ccccc1F (stereo not given) | -1.06 (inactive) | 0.328 | 0.449 (inactive) | 1.49 (inactive) | 0.273 (inactive) | 1.19 (inactive) | -1.3 | -1.2 (inactive) | -4.93 (inactive) | -1.88 |
| C=CCC(OC(C)=O)[C@@H]1[C@@H](N(Cc2ccc(-c3ccccc3)cc2)C(=O)Cc2ccc(F)cc2)c2cc(OCCCO)ccc2N1C(=O)c1ccc(-c2ccccc2)cc1 (stereo not given in full) | 2.08 (inactive) | -0.0193 | 0.66 (inactive) | -0.221 (inactive) | -0.567 (inactive) | -0.154 (inactive) | 1.26 | -1.49 (inactive) | 0.414 (inactive) | 0.263 |
| C=C(CCCC)C(=O)CC[C@H](OC(=O)c1cccnc1)c1ccccc1OCCO | 0.853 (inactive) | -0.012 | 16 (active) | 1.6 (inactive) | 0.232 (inactive) | -0.674 (inactive) | 1.28 | -1.2 (inactive) | -0.324 (inactive) | -2.33 |
